The text below walks through data of the supplement of paper PMC12636033.

± gives the standard deviation of the averaged measurements. The full ranking holds about 33,000 sequences; the median of “E-score (rank enrichment, -0.5 to 0.5)” is about -0.0075, and the highest 2% start at about 0.23. This excerpt belongs to a sample that is enriched for the highest values.

The assay relates to WT Max(13-93) synthetic (M65Nle). In words: PBM 8-mer E-score (E-score (rank enrichment, -0.5 to 0.5)); higher = stronger preferential binding. The protocol: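 Protein binding microarray (universal PBM chip covering all 10-mers in fixed probe flanks) with chemically synthesized human Max(13-93) bHLH-LZ analogs (not full-length Max) bearing noncanonical residues (hArg, Tha, Aib, Nle at 65) and aromatic Cys staples. Read-out per 8-mer (and its reverse complement): E-score (rank-based enrichment, -0.5 to 0.5) and Z-score of median probe intensity.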
On to CAAATCCA, for which the “PBM 8-mer E-score” value is 0.0485 ± 0.13. The result for CGTATGGA reads -0.00324 ± 0.07.

With ACAAGCAC, the “PBM 8-mer E-score” value is 0.0152 ± 0.013. As for CTGCGCAC, the figure is 0.0305 ± 0.029; as for ACATGGGG, 0.273 ± 0.033. As for AATTAAAC, the figure is 0.218 ± 0.018; as for GTGTCTGA, 0.00783 ± 0.11. The result for ACACACAA reads 0.0899 ± 0.06; that for GGCGGGGA, 0.303 ± 0.031. Consider ATCATATC, for which the “PBM 8-mer E-score” value came to 0.134 ± 0.044. The result for ACCGCGTC reads -0.117 ± 0.08; that for GCATATGC, 0.245 ± 0.008.

Consider ACCATGAT, for which the “PBM 8-mer E-score” value was 0.136 ± 0.019.

As to AAAATGAA, the “PBM 8-mer E-score” value is 0.138 ± 0.00081. As for ACATACAG, the figure is 0.219 ± 0.059; as for ACACGTAC, 0.159 ± 0.044. As for ATCAACAA, the figure is 0.15 ± 0.12; as for ATCACACA, 0.266 ± 0.071. As for ATGGTAAT, the figure is 0.24 ± 0.019.

Regarding ATAACATA, the “PBM 8-mer E-score” value turned out to be 0.266 ± 0.023. The result for AACATAAT reads 0.252 ± 0.011; that for ATGTTTGG, 0.147 ± 0.042. CTGCTAAC: the “PBM 8-mer E-score” value is -0.118 ± 0.073.

Turning to CATGATGG, the “PBM 8-mer E-score” value turned out to be -0.0865 ± 0.045. For ACCATGCT, the “PBM 8-mer E-score” value worked out at 0.277 ± 0.028. With GCGTTTAA, the “PBM 8-mer E-score” value is 0.0231 ± 0.056.

For CTATGTTA, the “PBM 8-mer E-score” value was 0.16 ± 0.052. With GTGTGTAA, the “PBM 8-mer E-score” value is 0.0936 ± 0.013. ATACATTC: the “PBM 8-mer E-score” value is 0.285 ± 0.006. The result for CATGTGGC reads 0.3003 ± 0.0019; that for CAAACAGG, 0.0276 ± 0.019.

On to CCATCCAC, for which the “PBM 8-mer E-score” value was 0.155 ± 0.16. For CATCCAAG, the “PBM 8-mer E-score” value is -0.0693 ± 0.012. The result for CAAATTCA reads -0.0652 ± 0.032. Take TGAATAAA: the “PBM 8-mer E-score” value was 0.305 ± 0.013. The result for CCGTGTAA reads -0.00838 ± 0.1; that for AAAACGGC, 0.251 ± 0.16; that for GATAATCC, -0.0355 ± 0.034. The result for AGACATCT reads 0.0328 ± 0.02; that for AGCGGAGG, -0.124 ± 0.11. The result for ATTTATTA reads 0.152 ± 0.031. As for CAGAACCA, the “PBM 8-mer E-score” value is -0.0491 ± 0.0095.

Turning to AGTATTTA, the “PBM 8-mer E-score” value was 0.186 ± 0.058. The result for CGCACGCG reads 0.167 ± 0.051; that for CATAATCA, 0.101 ± 0.028; that for CATTATTC, 0.137 ± 0.063. The result for GGGATGAA reads -0.0123 ± 0.093; that for CCATGGGG, -0.138 ± 0.011. Take CTAAGTTA: the “PBM 8-mer E-score” value turned out to be -0.011 ± 0.089. As for CCGTGACG, the figure is -0.0153 ± 0.0018; as for CCCTACGG, -0.21 ± 0.015; as for CAGTGAGC, -0.263 ± 0.02. As for ACATGGGA, the figure is 0.135 ± 0.03; as for CGATCGTC, -0.278 ± 0.042. As for AACGTAAC, the figure is 0.192 ± 0.0073. Regarding AAACCACA, the “PBM 8-mer E-score” value amounted to 0.223 ± 0.0085. As for ACATGATA, the figure is 0.269 ± 0.038; as for ACCATACA, 0.0446 ± 0.2. As for CCTAAGCG, the figure is -0.0916 ± 0.0045. As for TGTGCACA, the figure is 0.132 ± 0.071. For the sequence AATATGTA, the “PBM 8-mer E-score” value was 0.138 ± 0.069. Take AGACGTGC: the “PBM 8-mer E-score” value is -0.0899 ± 0.02. As for CTAACCAC, the figure is 0.139 ± 0.0048.

Regarding ATATTAAC, the “PBM 8-mer E-score” value came out at 0.218 ± 0.013. As for CCATGACC, the figure is -0.0452 ± 0.14; as for CTACGTGA, -0.0378 ± 0.094. The result for CACACGAC reads 0.13 ± 0.11; that for ACGCATAG, 0.0507 ± 0.032.

Regarding ATTTTGTA, the “PBM 8-mer E-score” value is 0.237 ± 0.051.

As to ACATGTCT, the “PBM 8-mer E-score” value is 0.222 ± 0.1. For ACTAGGCA, the “PBM 8-mer E-score” value turned out to be -0.0155 ± 0.066. Regarding ATTGGACC, the “PBM 8-mer E-score” value was -0.0681 ± 0.039. As for AGTAGTTC, the “PBM 8-mer E-score” value worked out at -0.116 ± 0.027. GAATGTGA: the “PBM 8-mer E-score” value amounted to 0.0246 ± 0.0085. The result for TACATCTA reads 0.0666 ± 0.053; that for AGCCCGTC, -0.151 ± 0.071. For ACTACAAG, the “PBM 8-mer E-score” value amounted to -0.03 ± 0.032. The result for CATATAGA reads 0.166 ± 0.049; that for ACGTAAAG, 0.281 ± 0.033; that for ATAAGTTA, 0.258 ± 0.062.

As to GGACTGAC, the “PBM 8-mer E-score” value was -0.163 ± 0.079. The result for CGCATGTA reads 0.0311 ± 0.051. As for CTGAAAAA, the figure is -0.141 ± 0.0094; as for GCGTGGGA, 0.238 ± 0.035. The result for CTACATTC reads 0.0193 ± 0.054; that for AATAATAG, 0.14 ± 0.12.
